# FECH block – human FECH heme synthesis enzyme inhibition; P22830; purified FECH, Ni-mesoporphyrin absorbance 550 nm; AID 1671448; calls only at 10 µM (by protocol); 3.3% of 20,000 active;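 active = enzyme reaction rate more than 3 SD below the solvent-only control wells on the same plate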;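 also: lower slope than DMSO wells means FECH inhibition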
# Target sequence (P22830 whole entry, looked up): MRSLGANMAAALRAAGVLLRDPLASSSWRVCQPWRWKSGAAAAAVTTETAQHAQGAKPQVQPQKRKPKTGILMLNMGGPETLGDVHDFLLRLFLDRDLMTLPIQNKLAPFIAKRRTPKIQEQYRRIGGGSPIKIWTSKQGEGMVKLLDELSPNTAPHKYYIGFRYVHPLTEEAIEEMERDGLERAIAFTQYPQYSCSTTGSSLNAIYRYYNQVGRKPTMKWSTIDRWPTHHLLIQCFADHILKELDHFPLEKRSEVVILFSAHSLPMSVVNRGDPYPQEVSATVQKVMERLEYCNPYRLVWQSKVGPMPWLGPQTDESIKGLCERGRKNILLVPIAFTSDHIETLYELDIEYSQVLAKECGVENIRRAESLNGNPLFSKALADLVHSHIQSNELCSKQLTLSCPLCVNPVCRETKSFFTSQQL
# * hit, by the source's call; i = inactive; + = active, no number. The sample as a whole holds a higher share of hits than the screen did.
SMILES,FECH block
CC(C)CCNC(=O)CN1c2ccc(Br)cc2-c2ccccc2S1(=O)=O,+
CCOc1ccc(CNC(=O)c2nc(N3CCCC3)c3oc4ccccc4c3n2)cc1,i
COc1ccc(Nc2cc(C)nc(Nc3ccc(NC(=O)c4cccc(C(F)(F)F)c4)cc3)n2)cc1,i
CCc1ccc2c(c1)-c1ccccc1S(=O)(=O)N2CC(=O)Nc1ccccc1OC,i
CCCc1c(C)nc2ncnn2c1Sc1ccc(NC(=O)c2ccccc2C)cc1,+
COc1ccc(CNc2nc3nc(CNc4ccccc4C)cc(=O)n3[nH]2)cc1,i
CCCCNC(=O)CC1CCN(S(=O)(=O)c2ccccc2)CC1,i
Cc1ccc(C(C)NC(=O)CN(Cc2cnn(C)c2)C2CC2)cc1 (configuration not stated),i
CCOc1ccc(-c2ccnc(CC3CCN(C)CC3)n2)cc1C(=O)O,i
Cc1cc(C)n(-c2cc(Nc3ccc(Cl)cc3)ncn2)n1,i
Cc1ccc(Nc2cc(C)nc(N3CCN(S(=O)(=O)c4ccc(I)cc4)CC3)n2)cc1,i
O=C1OCCCN1CCn1cnc(-c2ccccc2)c1-c1cccnc1,i
O=C1CC[C@@H](CN(Cc2cccnc2)Cc2ncc[nH]2)N1,i
Cc1cccc(NC(=O)CSc2nnc(-c3ccccc3NC(=O)c3ccccc3)c(=O)[nH]2)c1,i
Cc1ccc(NC(=O)CN2CCN(Cc3ccc(F)cc3)S2(=O)=O)c(C)c1,i
Cc1ccc(C(=O)N2CCc3c(c(C(=O)NCc4ccccc4)nn3C)C2)cc1,+
Cc1ccc(OCC(=O)Nc2cc(C)nn2-c2ncnc3c2cnn3-c2ccc(Cl)cc2)cc1,i
CSc1nc(NCCN2CCOCC2)c(C#N)c(-c2ccccc2)n1,i
CCCNCc1cc(=O)n2[nH]c(NCc3ccccc3)nc2n1,i
CC(=O)N1CCN(CC2=CCN(CC(=O)NC3CC3)CC2)CC1,i
COc1ccc(NC(=O)CN2CCCN(Cc3ccccc3)S2(=O)=O)cc1Cl,i
CN1CC(=O)N(CC(=O)Nc2ccc(F)c(Cl)c2)c2ccccc2C1=O,+
CC1c2cccn2CCN1C(=O)c1ccc(C#CC(C)(C)O)o1 (configuration not stated),i
COc1ccccc1CNC(=O)c1ccc(CC2CCCNC2)cc1 (configuration not stated),i
NS(=O)(=O)c1ccc(NC(=O)CSc2nc3c(c(=O)[nH]2)CCCC3)cc1,+
SMILES,FECH block
CCCC(=O)Nc1nc2n(n1)C(c1ccccc1Cl)C=C(c1ccccc1)N2 (configuration not stated),i
COc1ccc(CNc2nc3nc(CNc4cccc(C)c4)cc(=O)n3[nH]2)cc1,i
CCOC(=O)N1CCCN(Cc2ccc(F)cc2)C(C(C)C)C1 (configuration not stated),i
CC(C)c1cc(CN2CCN(c3nc4ccccc4n3CCO)CC2)on1,i
CCc1ccc(S(=O)(=O)NCCn2c(-c3ccc(C)cc3)nc3cccnc32)cc1,i
Cc1cccc(OCC(=O)Nc2cc(C)nn2-c2ncnc3c2cnn3-c2ccc(C)cc2C)c1,i
Cc1ccc(NC(=O)CN2c3ccc(Br)cc3-c3ccccc3S2(=O)=O)cc1,+
CNC(=O)C1CCC(Cn2c(=O)c3sccc3n(CC(=O)NCCc3ccccc3)c2=O)CC1 (configuration not stated),i
COc1cccc(C(=O)Nc2cccc(N3CCCS3(=O)=O)c2)c1OC,i
Cc1ccc(C)c(OCC(=O)NCCN2CCCC(C(N)=O)C2)c1C (configuration not stated),i
Cc1ccc(NS(=O)(=O)c2ccc(N)c(S(N)(=O)=O)c2)cc1Cl,i
CCOc1ccccc1NC(=O)CN1CCN(Cc2ccccc2Cl)S1(=O)=O,i
O=C(Nc1ccccc1CCc1nc2ccccc2[nH]1)C1CCCN(S(=O)(=O)N2CCCC2)C1 (configuration not stated),i
COc1cccc(NC(=O)N2CCN(c3cc(-c4ccc(F)cc4)ncn3)CC2)c1,i
CCC(CC)n1nc(C)cc1NC(=O)Cc1cnc2c(C)cccn12,i
COc1ccc(NCc2cc(=O)n3[nH]c(NCc4ccc(F)cc4)nc3n2)cc1,i
O=C(NCCN1CCCCCC1)c1cccn1-c1nnc(N2CCCCC2)s1,i
Cc1cc(N(C)C)nc(Nc2ccc(NC(=O)c3ccc(I)cc3)cc2)n1,i
Cc1cc(NC(=O)CC(C)(C)C)n(-c2ncnc3c2cnn3-c2cccc(Cl)c2)n1,i
COc1ccc(Nc2nc(N3CCCC3)nc3c2cnn3-c2ccccc2)cc1,+
COc1ccc(Nc2cc(C)nc(Nc3ccc(NC(=O)c4cc(OC)cc(OC)c4)cc3)n2)cc1,i
CCN(CC)S(=O)(=O)N1CCC(C(=O)Nc2ccc3sc(NC(=O)C(C)C)nc3c2)CC1,i
CCOc1ccccc1NCc1cc(=O)n2[nH]c(NCc3ccccc3Cl)nc2n1,+
COc1cccc(NC(=O)CCc2c(C)nn(-c3cc(N4CCCC4)ncn3)c2C)c1,i
COc1ccc(CNc2nc3nc(CNc4cccc(C(F)(F)F)c4)cc(=O)n3[nH]2)cc1,i
Cc1ccc(-n2c(CN3CCN(S(=O)(=O)c4ccc(Cl)s4)CC3)nc3cccnc32)cc1,i
CNc1nc(N2CCC(Cc3nnc(SC)n3C)CC2)nc2c1CCC2,+
